# PubChem BioAssay AID1063 (University of Pittsburgh Molecular Library Screening Center, 2008)
# Hit rate of the full screen: of about 200,000 compounds, about 18,000 (9%) were called active. Many of the other results were omitted from the sample, so actives are more common in it than they were. A number with no mark means an inactive call. No stated cut-off is given here; in the data, active means inhibition above about 50%; inactive means the rest.
# Test: antileishmanial activity against promastigotes – primary screen (AID 1063);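 further: promastigotes grown with compound for 44 hours at 28 °C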
# Settings: Leishmania major promastigotes, resazurin fluorescence viability; at 10 µM; active compounds read high
row,Compound,inhibition
1,O=C(/C(=C/c1cccc(Cl)c1)c1nc2ccccc2[nH]1)c1ccccc1,101% (active)
2,C/C(CCc1ccccc1)=N\NC(=O)c1ccc(CN2CCOCC2)cc1,-3.42%
3,CCOC(=O)/C(C#N)=C/c1cn(CCC(=O)O)nc1-c1ccc(Br)cc1,-8.02%
4,CC(C)(C)C(=O)CN1C2=NCCN2c2ccccc21,-5.39%
5,O=C(CCC(=O)NNc1nc2ccccc2c2nc(-c3ccccc3)nn12)NCCCN1CCCC1=O,1.2%
6,CCCCCCCCC(=O)NCCOc1ccccc1,-9.39%
7,Cc1cc(C(=O)N/N=C/c2ccc(N3CCOCC3)cc2)c(C)o1,7.7%
8,Oc1ccc(/C=N/Nc2ccc(C(F)(F)F)cn2)cc1O,95.4% (active)
9,CCOC(=O)c1c(NC(=O)CCl)sc(C(=O)N(CC)CC)c1C,100% (active)
10,COc1ccccc1NC(=O)CSc1nnc(-c2ccoc2C)n1CCc1ccccc1,76.2% (active)
11,Cc1ccc(S(=O)(=O)/N=C(/Nc2ccc3[nH]c(=O)[nH]c3c2)c2ccccc2)cc1,-4.98%
12,COc1cc(NC(=O)COc2ccccc2Cl)ccc1NC(=O)C(C)C,1.32%
13,COc1ccc2nc(SCc3ccccc3)nc(C)c2c1,-8.99%
14,COc1ccc(C(=O)NC2CCN(C(=S)Nc3ccccc3)CC2)cc1,-5.57%
15,COc1ccc(C/C(C)=N/NC(=O)c2cc(C)oc2C)cc1,2.67%
16,O=C(CC(O)(C(F)(F)F)C(F)(F)F)Nc1ccc(Cl)c(Cl)c1,100% (active)
17,COc1ccc(C(C[N+](=O)[O-])n2nc(C)cc2C)cc1 (configuration not stated),100% (active)
18,O=C(NCC1CCCO1)c1ccc2ccccc2n1 (configuration not stated),-4.29%
19,CCCOc1ccc(Cn2ccnc2)cc1[N+](=O)[O-],85.9% (active)
20,NC(=O)c1ccc(NC(=O)COC(=O)C(Cc2ccccc2)NC(=O)c2ccccc2)cc1 (configuration not stated),1.11%
21,O=[N+]([O-])c1cccc(/C([O-])=C(/C(=S)Nc2ccccc2F)[n+]2ccccc2)c1,-0.54%

row,Compound,inhibition
1,O=C(Nc1ccc(N2CCN(C(=O)C3CC3)CC2)cc1)c1cccs1,-2.42%
2,Cc1c(-c2ccccc2)n[nH]c1C(=O)N=Nc1c(O)[nH]c2ccccc12,4.35%
3,Cc1ccc(C(=O)/C=C/c2c(C)nn(-c3ccccc3)c2Cl)cc1,73.7% (active)
4,Cc1[nH]nc(SCC(=O)NCC(C)C)c1[N+](=O)[O-],-6.19%
5,O=[N+]([O-])c1ccccc1OCCCCN1CCCCC1,82.4% (active)
6,Cc1[nH]c2c(C(=O)N3CCCC(CCC(=O)NCc4ccccc4F)C3)cccc2c1C (configuration not stated),3.43%
7,O=C(C(c1ccccc1)c1ccccc1)N1CCN(CC(O)COc2ccccc2)CC1 (configuration not stated),9.16%
8,COc1ccc(C2NC(=S)NC3=C2CCc2ccccc23)cc1OC (configuration not stated),57.7% (active)
9,Cc1ccc(C(=O)NC(=S)Nc2ccccc2C)cc1,0.17%
10,COc1cc2c(cc1OC)CC1(CCCCC1)N=C2,6%
11,O=C(Nc1ccccc1)N1CCN(C(=O)Nc2ccccc2)CC1,-5.42%
12,Cc1ccc(C)c(NC(=O)CSc2nnc(Cc3cccn3C)n2-c2ccc(F)cc2)c1,-0.8%
13,COc1ccc(NC(=S)Nc2ccc(S(N)(=O)=O)cc2)c(C)c1,5.95%
14,Cc1cc(C(=O)NNC(=O)c2cccc(S(=O)(=O)N3CCOCC3)c2)c2ccccc2n1,-9.98%
15,CCOc1ccc(Br)cc1S(=O)(=O)N1CCC(C(=O)O)CC1,-5.93%
16,Cc1ccc2c(=O)oc(N(C)C)nc2c1,7.03%
17,CC(=O)Nc1ccc(S(=O)(=O)N(C)c2ccc(OCC(=O)OCC(=O)N3CCCCC3)cc2)cc1,-6.69%
18,CCc1cc2c(=O)c(-c3nc4ccccc4n3C)c(CCCC(=O)O)oc2cc1OC(=O)C(C)(C)C,-1.6%
19,COc1cccc(NC(=O)c2nn(-c3ccc(OC)cc3OC)c(=O)c3ccccc23)c1,-3.79%
20,COC(=O)c1cc(NC(=O)CN2CCN(C(C)=O)CC2)cc(C(=O)OC)c1,2.15%
21,CCCc1[nH]nc2c1C(c1ccc(OC)c(Cn3nc(C)c(Br)c3C)c1)C(C#N)=C(N)O2 (configuration not stated),41.6%

row,Compound,inhibition
1,C=C(C)COc1ccc(-c2n[nH]c(C)c2-c2ccccc2OC)c(O)c1,-7.88%
2,Cc1[nH]n(-c2ccc(Cl)cc2)c(=O)c1/C=N/n1c(C)nc2ccccc2c1=O,-14.5%
3,CCOC(=O)c1ccc(NNC(C)=O)c([N+](=O)[O-])c1,-5.16%
4,Oc1ccccc1N1CCN(C(=S)NCc2ccccc2)CC1,-5.57%
5,C=CCOc1ccc(Cl)cc1CNCCCN1CCOCC1,69.1% (active)
6,O=C(N/N=C/C=C/c1ccco1)c1cccs1,-2.33%
7,OCCC1CN(Cc2ccccc2-c2ccco2)CCN1Cc1ccsc1 (configuration not stated),9.42%
8,CN(C)c1ccc(CNC23CN4CN(CN(C4)C2)C3)cc1,-1.82%
9,CC(=O)Nc1ccccc1OC(C)C(=O)N1CCC(C)CC1 (configuration not stated),-5.19%
10,Clc1cccc(CN2COc3c(cc(Cl)c4cccnc34)C2)c1,101% (active)
11,COCC(C)NC(=O)CSc1nc2nn(-c3ccccc3)c(=O)c-2c2n1CCCCC2 (configuration not stated),34.5%
12,COc1ccc(CC(=O)NCc2nnc(SCC(=O)Nc3ncc(C)s3)n2C)cc1,-4.95%
13,CN1C(=O)/C(=C\c2ccc(-c3ccccc3)o2)SC1=S,-6.51%
14,COc1ccccc1CNC(=O)c1cc(=O)c2ccccc2o1,15.9%
15,CCC(=O)c1ccc(OCC(O)CN2CCN(c3cccc(C(F)(F)F)c3)CC2)cc1 (configuration not stated),13.7%
16,COc1ccc(-n2c(SCC(=O)NCc3cccs3)nnc2-c2ccoc2C)cc1,5.39%
17,CCOc1ccc(S(=O)(=O)N(CC(=O)NCC(F)(F)F)Cc2ccco2)cc1,-5.48%
18,Cc1cccc(-n2c(Cc3cc(=O)[nH]c(=O)[nH]3)nnc2SCC(=O)Nc2cccc(C(F)(F)F)c2)c1,-1.75%
19,N#Cc1c(N)nc2c(c1N)CC(C(F)(F)F)O2 (configuration not stated),1.43%
20,O=C1c2ccccc2S(=O)(=O)N1CC(O)Cn1c2ccccc2c2ccccc21 (configuration not stated),-4.57%
